Assay results reported in article PMC9911399, “Two distinct binding modes provide the RNA-binding protein RbFox with extraordinary sequence specificity”.
Substitutions are numbered along the chain they refer to; changes in the protein carry UniProt numbers. Whole data set: some 16,000 sequences, median “ka relative to ugcaugu” near 0.096, cut for the highest 2% near 0.35. For the sample, the highest values were picked, then their nearest neighbours and some sequences at random.

T1: RBFOX1 RRM RbFoxmut (Fox-RRM*) (Homo sapiens, UniProt Q9NWB1 109-208, R118D;E147R;N151S;E152T)
T1 sequence: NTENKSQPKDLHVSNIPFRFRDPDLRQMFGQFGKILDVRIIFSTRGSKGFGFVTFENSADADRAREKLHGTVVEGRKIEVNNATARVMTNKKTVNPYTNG

B1: ACUCCUU (DNA:RNA)
RNA: GGGAGACCGGAAUUCAGAUUGUCCACUCCUUUUAAAUCCCGUCGUAGCCACCA
DNA 1: CAATCTGAATTCCGGTCTCCC
DNA 2: TGGTGGCTACGACGGGATT
B2: UUGUUCC (DNA:RNA)
RNA: GGGAGACCGGAAUUCAGAUUGUCCUUGUUCCUUAAAUCCCGUCGUAGCCACCA
DNA 1: CAATCTGAATTCCGGTCTCCC
DNA 2: TGGTGGCTACGACGGGATT
B3: AAAUGUA (DNA:RNA)
RNA: B1 RNA with C26A, U27A, C28U, C29G, U31A
DNA 1: CAATCTGAATTCCGGTCTCCC
DNA 2: TGGTGGCTACGACGGGATT
B4: CGUAUUA (DNA:RNA)
RNA: B1 RNA with A25C, C26G, C28A, C29U, U31A
DNA 1: CAATCTGAATTCCGGTCTCCC
DNA 2: TGGTGGCTACGACGGGATT
B5: AUGUGAG (DNA:RNA)
RNA: B2 RNA with U25A, U29G, C30A, C31G
DNA 1: CAATCTGAATTCCGGTCTCCC
DNA 2: TGGTGGCTACGACGGGATT
B6: GAUAGGC (DNA:RNA)
RNA: B1 RNA with A25G, C26A, C28A, C29G, U30G, U31C
DNA 1: CAATCTGAATTCCGGTCTCCC
DNA 2: TGGTGGCTACGACGGGATT
B7: AAGUUCU (DNA:RNA)
RNA: B2 RNA with U25A, U26A, C31U
DNA 1: CAATCTGAATTCCGGTCTCCC
DNA 2: TGGTGGCTACGACGGGATT
B8: UGUGAUC (DNA:RNA)
RNA: B1 RNA with A25U, C26G, C28G, C29A, U31C
DNA 1: CAATCTGAATTCCGGTCTCCC
DNA 2: TGGTGGCTACGACGGGATT
B9: CGUGAUC (DNA:RNA)
RNA: B1 RNA with A25C, C26G, C28G, C29A, U31C
DNA 1: CAATCTGAATTCCGGTCTCCC
DNA 2: TGGTGGCTACGACGGGATT
B10: CGUGAUG (DNA:RNA)
RNA: B1 RNA with A25C, C26G, C28G, C29A, U31G
DNA 1: CAATCTGAATTCCGGTCTCCC
DNA 2: TGGTGGCTACGACGGGATT
B11: UGUGUGA (DNA:RNA)
RNA: B2 RNA with U26G, G27U, U28G, C30G, C31A
DNA 1: CAATCTGAATTCCGGTCTCCC
DNA 2: TGGTGGCTACGACGGGATT
B12: UGAUCUG (DNA:RNA)
RNA: B1 RNA with A25U, C26G, U27A, C28U, U31G
DNA 1: CAATCTGAATTCCGGTCTCCC
DNA 2: TGGTGGCTACGACGGGATT
B13: UGUGAUG (DNA:RNA)
RNA: B1 RNA with A25U, C26G, C28G, C29A, U31G
DNA 1: CAATCTGAATTCCGGTCTCCC
DNA 2: TGGTGGCTACGACGGGATT
B14: GCGAGGG (DNA:RNA)
RNA: B1 RNA with A25G, U27G, C28A, C29G, U30G, U31G
DNA 1: CAATCTGAATTCCGGTCTCCC
DNA 2: TGGTGGCTACGACGGGATT
B15: GUCAGAC (DNA:RNA)
RNA: B2 RNA with U25G, G27C, U28A, U29G, C30A
DNA 1: CAATCTGAATTCCGGTCTCCC
DNA 2: TGGTGGCTACGACGGGATT
B16: CAAGAAC (DNA:RNA)
RNA: B2 RNA with U25C, U26A, G27A, U28G, U29A, C30A
DNA 1: CAATCTGAATTCCGGTCTCCC
DNA 2: TGGTGGCTACGACGGGATT
B17: UCGGUAA (DNA:RNA)
RNA: B2 RNA with U26C, U28G, C30A, C31A
DNA 1: CAATCTGAATTCCGGTCTCCC
DNA 2: TGGTGGCTACGACGGGATT
B18: CUCCUAG (DNA:RNA)
RNA: B2 RNA with U25C, G27C, U28C, C30A, C31G
DNA 1: CAATCTGAATTCCGGTCTCCC
DNA 2: TGGTGGCTACGACGGGATT
B19: AUUGUGA (DNA:RNA)
RNA: B1 RNA with C26U, C28G, C29U, U30G, U31A
DNA 1: CAATCTGAATTCCGGTCTCCC
DNA 2: TGGTGGCTACGACGGGATT
B20: GUGUAUC (DNA:RNA)
RNA: B2 RNA with U25G, U29A, C30U
DNA 1: CAATCTGAATTCCGGTCTCCC
DNA 2: TGGTGGCTACGACGGGATT
B21: GCGUAUC (DNA:RNA)
RNA: B2 RNA with U25G, U26C, U29A, C30U
DNA 1: CAATCTGAATTCCGGTCTCCC
DNA 2: TGGTGGCTACGACGGGATT
B22: CCGUAUC (DNA:RNA)
RNA: B2 RNA with U25C, U26C, U29A, C30U
DNA 1: CAATCTGAATTCCGGTCTCCC
DNA 2: TGGTGGCTACGACGGGATT
B23: UAUCUUG (DNA:RNA)
RNA: B1 RNA with A25U, C26A, C29U, U31G
DNA 1: CAATCTGAATTCCGGTCTCCC
DNA 2: TGGTGGCTACGACGGGATT
B24: UUGUAUC (DNA:RNA)
RNA: B2 RNA with U29A, C30U
DNA 1: CAATCTGAATTCCGGTCTCCC
DNA 2: TGGTGGCTACGACGGGATT
B25: GUAUCUC (DNA:RNA)
RNA: B2 RNA with U25G, G27A, U29C, C30U
DNA 1: CAATCTGAATTCCGGTCTCCC
DNA 2: TGGTGGCTACGACGGGATT
B26: CAAGCAG (DNA:RNA)
RNA: B1 RNA with A25C, C26A, U27A, C28G, U30A, U31G
DNA 1: CAATCTGAATTCCGGTCTCCC
DNA 2: TGGTGGCTACGACGGGATT
B27: CACGUCU (DNA:RNA)
RNA: B2 RNA with U25C, U26A, G27C, U28G, C31U
DNA 1: CAATCTGAATTCCGGTCTCCC
DNA 2: TGGTGGCTACGACGGGATT
B28: UGGGAGA (DNA:RNA)
RNA: B2 RNA with U26G, U28G, U29A, C30G, C31A
DNA 1: CAATCTGAATTCCGGTCTCCC
DNA 2: TGGTGGCTACGACGGGATT
B29: UGGAUUU (DNA:RNA)
RNA: B2 RNA with U26G, U28A, C30U, C31U
DNA 1: CAATCTGAATTCCGGTCTCCC
DNA 2: TGGTGGCTACGACGGGATT
B30: CCCUGGA (DNA:RNA)
RNA: B1 RNA with A25C, U27C, C28U, C29G, U30G, U31A
DNA 1: CAATCTGAATTCCGGTCTCCC
DNA 2: TGGTGGCTACGACGGGATT
B31: UGCGAUC (DNA:RNA)
RNA: B2 RNA with U26G, G27C, U28G, U29A, C30U
DNA 1: CAATCTGAATTCCGGTCTCCC
DNA 2: TGGTGGCTACGACGGGATT
B32: UGGAUGU (DNA:RNA)
RNA: B2 RNA with U26G, U28A, C30G, C31U
DNA 1: CAATCTGAATTCCGGTCTCCC
DNA 2: TGGTGGCTACGACGGGATT
B33: UGCGAUG (DNA:RNA)
RNA: B1 RNA with A25U, C26G, U27C, C28G, C29A, U31G
DNA 1: CAATCTGAATTCCGGTCTCCC
DNA 2: TGGTGGCTACGACGGGATT
B34: CGGAUGU (DNA:RNA)
RNA: B2 RNA with U25C, U26G, U28A, C30G, C31U
DNA 1: CAATCTGAATTCCGGTCTCCC
DNA 2: TGGTGGCTACGACGGGATT
B35: UGGGAUG (DNA:RNA)
RNA: B2 RNA with U26G, U28G, U29A, C30U, C31G
DNA 1: CAATCTGAATTCCGGTCTCCC
DNA 2: TGGTGGCTACGACGGGATT
B36: UGCGCGA (DNA:RNA)
RNA: B1 RNA with A25U, C26G, U27C, C28G, U30G, U31A
DNA 1: CAATCTGAATTCCGGTCTCCC
DNA 2: TGGTGGCTACGACGGGATT
B37: CUGGAGA (DNA:RNA)
RNA: B2 RNA with U25C, U28G, U29A, C30G, C31A
DNA 1: CAATCTGAATTCCGGTCTCCC
DNA 2: TGGTGGCTACGACGGGATT
B38: CUGGAUG (DNA:RNA)
RNA: B2 RNA with U25C, U28G, U29A, C30U, C31G
DNA 1: CAATCTGAATTCCGGTCTCCC
DNA 2: TGGTGGCTACGACGGGATT
B39: UGGGGGA (DNA:RNA)
RNA: B2 RNA with U26G, U28G, U29G, C30G, C31A
DNA 1: CAATCTGAATTCCGGTCTCCC
DNA 2: TGGTGGCTACGACGGGATT

target: T1, RBFOX1 RRM RbFoxmut (Fox-RRM*); test: EMSA; HiTS-Eq, 1 nM pool, 10 min; buffer printed only for the single-RNA assays: 10 mM Tris pH 7.5, 150 mM NaCl, 3.4 mM EDTA, 0.001% NP-40, 30 C; settings: tags: His6 N-terminal (pET28a); label: 5' 32P
Method in brief: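 Purified RbFox RRM (wild type or mutant) was equilibrated for 10 min in 50 µL with 1 nM of a 5′-radiolabelled pool of RNA with 7 randomized nucleotides, its flanks annealed to DNA oligonucleotides, across increasing protein concentrations. Free RNA was separated by 8% native PAGE, excised, reverse-transcribed, PCR-barcoded and sequenced on an Illumina HiSeq 2500. Relative association constants came from read-count changes of each variant against the control reaction, normalised to the cognate motif.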

Binder	binding signal
B1	0.0436 KA relative to UGCAUGU
B2	0.104 KA relative to UGCAUGU
B3	0.166 KA relative to UGCAUGU
B4	0.126 KA relative to UGCAUGU
B5	0.17 KA relative to UGCAUGU
B6	0.0824 KA relative to UGCAUGU
B7	0.0763 KA relative to UGCAUGU
B8	0.395 KA relative to UGCAUGU
B9	0.118 KA relative to UGCAUGU
B10	0.268 KA relative to UGCAUGU
B11	0.209 KA relative to UGCAUGU
B12	0.0664 KA relative to UGCAUGU
B13	1.01 KA relative to UGCAUGU
B14	0.0739 KA relative to UGCAUGU
B15	0.0721 KA relative to UGCAUGU
B16	0.106 KA relative to UGCAUGU
B17	0.133 KA relative to UGCAUGU
B18	0.0819 KA relative to UGCAUGU
B19	0.0934 KA relative to UGCAUGU
B20	0.424 KA relative to UGCAUGU

Binder	binding signal
B21	0.194 KA relative to UGCAUGU
B22	0.163 KA relative to UGCAUGU
B23	0.0958 KA relative to UGCAUGU
B24	0.523 KA relative to UGCAUGU
B25	0.0751 KA relative to UGCAUGU
B26	0.0856 KA relative to UGCAUGU
B27	0.0849 KA relative to UGCAUGU
B28	0.137 KA relative to UGCAUGU
B29	0.0654 KA relative to UGCAUGU
B30	0.0858 KA relative to UGCAUGU
B31	0.286 KA relative to UGCAUGU
B32	0.756 KA relative to UGCAUGU
B33	0.493 KA relative to UGCAUGU
B34	0.281 KA relative to UGCAUGU
B35	0.691 KA relative to UGCAUGU
B36	0.0898 KA relative to UGCAUGU
B37	0.0675 KA relative to UGCAUGU
B38	0.646 KA relative to UGCAUGU
B39	0.102 KA relative to UGCAUGU
